KCNQ2 pot: enhances the rat KCNQ2 potassium channel. 310,000 compounds, 0.54% hits. O88943. B-score at 10 µM. CHO-K1 KCNQ2, FluxOR thallium flux fluorescence; hits give high values;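 active means fluorescence ratio B-score at least 3 SD of library B-scores, with initial fluorescence B-score within 3 of them, cut at about 5.3 in these data; same plate scores as AID 2156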;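 further: B-score of peak minus minimum over baseline fluorescence ratio after K+ and Tl+ stimulus; positive B-score means potentiation of KCNQ2 with more thallium influx and brighter signal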
KCNQ2 inh: KCNQ2 (rat) channel inhibition; O88943; CHO-K1 KCNQ2, FluxOR thallium flux, 20 min; hits give low values; B-score at 10 µM; 310,000 compounds, 1.1% hits; AID 2156;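 active means fluorescence ratio B-score at most minus 3 library SDs, with starting brightness B-score within 2 library SDs, cut at about -5.5 in these data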
Kir21 conf inh: confirmation of mouse Kir2.1 potassium channel inhibitors. shares compounds with KCNQ2 pot. Kir2.1-expressing cells, FluxOR thallium flux fluorescence; hits give low values. Tl flux remaining, % of negative control (hits give low values), % at 10 µM. 2,300 compounds, 41% hits. AID 2032;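 active means Primary-screen hit whose thallium flux fell at least 3 control SD below untreated wells in both duplicates, with normal baseline fluorescence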;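 further: 0% = blank wells without stimulus and 100% = stimulated no-compound controls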
Target sequence (P35561 whole entry, looked up): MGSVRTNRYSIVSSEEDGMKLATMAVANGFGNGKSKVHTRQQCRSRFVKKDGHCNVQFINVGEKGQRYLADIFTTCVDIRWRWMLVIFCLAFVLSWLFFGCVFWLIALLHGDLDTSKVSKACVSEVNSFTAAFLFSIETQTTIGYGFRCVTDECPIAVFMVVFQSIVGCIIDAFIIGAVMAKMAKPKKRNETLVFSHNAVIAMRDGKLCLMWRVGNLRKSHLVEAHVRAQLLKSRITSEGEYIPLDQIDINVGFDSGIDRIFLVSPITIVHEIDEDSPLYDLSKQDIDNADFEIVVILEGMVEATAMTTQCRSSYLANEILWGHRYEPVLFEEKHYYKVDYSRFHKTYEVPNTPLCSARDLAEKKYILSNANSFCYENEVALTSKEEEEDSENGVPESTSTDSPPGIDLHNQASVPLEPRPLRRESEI
HEK293 ctr: counter-screen for Kir2.1 inhibitors: effect in parental HEK293 cells. shares compounds with KCNQ2 pot. FluxOR thallium flux fluorescence; 0% = unstimulated blank wells. FluxOR signal as % of negative control (100 = no effect), % at 10 µM. 2,300 compounds, 19% hits;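 active means dye signal at least 3 control SD above or below untreated wells in both duplicates, raw fluorescence within 3, either direction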;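 further: percent is based on the flux ratio of peak minus minimum fluorescence over baseline F0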
CHO-K1 ctr: parental CHO-K1 activity in KCNQ2 potentiator counter-screen. shares compounds with KCNQ2 pot. parental CHO-K1 cells, FluxOR thallium flux fluorescence; zero = vehicle mean+3SD, 100% = vehicle-minus-blank window. activity increase over 3SD of controls, % at 10 µM. 1,200 compounds, 43% hits;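 active means signal rise of at least 3 SD above the untreated control mean, in both duplicate wells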;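 further: counter screen of KCNQ2 potentiator hits so any rise reflects channel-independent effects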
KCNQ1 sel pot: selectivity of KCNQ2 potentiators: effect on human KCNQ1; 1,200 compounds, 28% hits; AID 2283; shares compounds with KCNQ2 pot; CHO KCNQ1 stable, FluxOR thallium flux fluorescence; beyond 3SD, as % of vehicle-control signal; activation over 3SD threshold, % at 10 µM;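 active means fluorescence ratio rise of at least 3 SD of vehicle wells above their mean, in both replicate wells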;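 further: 0% = vehicle mean plus 3 SD and 100% = vehicle minus unstimulated blank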
KCNQ2 pot confirm: rat KCNQ2 channel potentiator confirmation; shares compounds with KCNQ2 pot; CHO-KCNQ2 cells, FluxOR thallium flux fluorescence; potentiation, less the hit threshold, % at 10 µM; 1,200 compounds, 68% hits; AID 2287;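 active means fluorescence ratio rising 3 SD or more over the vehicle control mean in both replicates, plus primary screen hit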;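 further: peak minus minimum thallium fluorescence divided by baseline after K/Tl stimulus; 0% = vehicle mean plus 3 SD and 100% = vehicle minus unstimulated blank difference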
Kir2-1 sel: mouse Kir2.1 off-target activity of KCNQ2 potentiators | shares compounds with KCNQ2 pot | HEK293 Kir2.1, FluxOR thallium flux fluorescence | activity over 3SD threshold, % at 10 µM | 1,200 compounds, 2% hits | AID 2345;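 active means fluorescence ratio rise of at least 3 SD above the vehicle-control mean, seen in both replicates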;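 further: 0% = vehicle mean plus 3 SD and 100% = vehicle minus no-stimulus blank window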
KCNQ2 W236L MoA: rat KCNQ2 W236L mutant potentiation by KCNQ2 potentiators; shares compounds with KCNQ2 pot; CHO KCNQ2-W236L, automated patch clamp current; current increase over 3SD of negative controls (%), hits give high values, % at 25 µM; 940 compounds, 10% hits; AID 2558;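 active means current increase at least 3 SD of the untreated controls above them in both duplicate recordings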
* = called active by the depositor; i = inactive; x = not tested or not shown. This is a sample that favours compounds with a hit; in the whole collection about 1.6% have one here.

SMILES | KCNQ2 pot | KCNQ2 inh | Kir21 conf inh | HEK293 ctr | others
CCC(=O)Nc1c2c(nn1-c1ccc(F)cc1)CS(=O)(=O)C2 | x | i | x | x
Cc1nn(C)c(C(=O)NC(=S)Nc2ccccc2Br)c1Cl | 6.84* | i | i | 215.5%* | CHO-K1 ctr=-0.3;KCNQ1 sel pot=-7.5;KCNQ2 pot confirm=54.7*;Kir2-1 sel=-20.1;KCNQ2 W236L MoA=i
CC(=O)C1=C(S(=O)(=O)c2ccc(C)cc2)CS(=O)(=O)C1 | 16.7* | i | i | 72.5%* | CHO-K1 ctr=-8.3;KCNQ1 sel pot=-4.5;KCNQ2 pot confirm=76.7*;Kir2-1 sel=-41.1;KCNQ2 W236L MoA=76.4%*
O=C(Nc1ccc([N+](=O)[O-])cn1)c1cc(-c2cccc(Br)c2)nc2ccccc12 | x | i | x | x
C=CCSc1nc2sc3c(c2c(=O)n1CC)CCc1ccccc1-3 | 5.72* | i | i | 194.5%* | CHO-K1 ctr=-0.8;KCNQ1 sel pot=-16.5;KCNQ2 pot confirm=17.6*;Kir2-1 sel=-31.1;KCNQ2 W236L MoA=6.7%*
Cc1cccc(NS(=O)(=O)c2csc(C(N)=O)c2)c1C | 0.87 | i | x | x
Cc1ccc(N2C(=O)c3ccccc3C2Nc2ccccc2)nc1 (stereo not given) | x | i | x | x
Oc1c(CN2CCN(c3ccccn3)CC2)cc(Cl)c2cccnc12 | 11* | i | i | 146.0%* | CHO-K1 ctr=4.1*;KCNQ1 sel pot=-4.9;KCNQ2 pot confirm=23.5*;Kir2-1 sel=-25.4;KCNQ2 W236L MoA=i
CCOc1ccc(S(=O)(=O)NCc2ccc3c(c2)OCO3)cc1NC(C)=O | 1.45 | i | x | x
O=C(O)c1ccccc1C(=O)NC1CCCc2ccccc21 (stereo not given) | 0.3 | i | x | x
CCN(CC)S(=O)(=O)c1ccc(N2CCOCC2)c(NC(=O)c2ccc(N3CCCC3=O)cc2)c1 | 0.46 | i | x | x
O=C(Cc1c(F)cccc1Cl)OCN1C(=O)c2ccccc2C1=O | 0.07 | i | x | x
CC1CC1C(=O)NCCc1ccc(Cl)cc1 (stereo not given) | 0.51 | i | x | x
NC(=O)[C@@H]1CCCN1Cc1c(C(=O)N2CCc3ccccc3C2)nc2ccc(Cl)cn12 | x | i | x | x
COc1cccc(NC(=O)c2ccc(NC(=O)C(C)(C)C)cc2)c1 | 1.23 | i | x | x
Cc1cc(NC(=O)CN(C)CCOc2ccccc2)ccc1Br | x | i | x | x
COC(=O)c1cc([N+](=O)[O-])c(-n2cncn2)c([N+](=O)[O-])c1 | x | i | 73.0%* | i
CC1CCN(C(=S)NC(=O)c2cccc([N+](=O)[O-])c2)CC1 | 2.84 | i | x | x
C=C(C)c1cccc(C(C)(C)NC(=O)Nc2cc(C)ccc2OC)c1 | 1.95 | i | x | x
N#CC1=C(N)N(c2ccccc2)C(c2ccco2)C1(C#N)C#N (stereo not given) | x | i | x | x
CC(=O)N1CCN(CC(=O)Nc2ccc([N+](=O)[O-])cc2Br)CC1 | 0.04 | i | x | x
CC1CN(C(=O)c2ccc(OC3CCN(Cc4ccccn4)CC3)cc2)CCN1C (stereo not given) | 0.6 | i | x | x
OCCCn1c(C2CCCN2c2nc(-c3ccc(F)cc3)cs2)nc2cc(Cl)c(N3CCCCC3)cc21 (stereo not given) | 10.4* | i | i | i | CHO-K1 ctr=-12.6;KCNQ1 sel pot=-7.9;KCNQ2 pot confirm=54.9*;Kir2-1 sel=-25.4;KCNQ2 W236L MoA=i
O=C(CSc1ccc(F)cc1)Nc1ccccc1N1CCOCC1 | x | i | 38.0%* | i
O=C(c1cc(-c2ccc(Cl)cc2)n[nH]1)N1CCN(C(=O)c2ccco2)CC1 | 0.36 | i | x | x
Cc1ccc(C(CCN)c2ccco2)cc1 (stereo not given) | x | i | x | x
COc1cc(C)c(C(=O)Oc2cc(C)c(C(=O)O)c(O)c2)c(O)c1 | 7.01* | i | i | i | CHO-K1 ctr=45.2*;KCNQ1 sel pot=-11.4;KCNQ2 pot confirm=13.9*;Kir2-1 sel=-22.3;KCNQ2 W236L MoA=21.3%*
COc1ccc(OC)c(/C=N/N2CCN(c3ccc(Cl)cc3)CC2)c1 | x | i | x | x
CCN1CCN(c2ccc(NC(=O)c3cccc(F)c3)cc2Cl)CC1 | 0.52 | i | x | x
Cn1cc(SCC(=O)N2CCCc3ccccc32)c2ccccc21 | x | i | 51.5%* | i

Screening results deposited in PubChem BioAssay by Johns Hopkins Ion Channel Center.
